# Inconclusive results are not listed. A number with no mark means an inactive call. Active and inactive are the calls of the source. Calls follow the shape of the dose curve; as a rule, active = well fitted cell-killing curve with a large enough effect; inconclusive = small, poorly fitted or top-dose-only effect; inactive = no such curve, though single readings can be large or run the other way.
# Assay: qHTS of pediatric cancer cell lines to identify multiple opportunities for drug repurposing: Primary screen for Rh30 cells (AID 1347107); also: nearly all actives have a fitted effect of over 75% in size
# Settings: Rh30 rhabdomyosarcoma viability, CellTiter-Glo luminescence, 48 h; series mostly up to 46 µM; activity change, negative = cytotoxic: at the top concentration
# From the text: Drug repurposing or repositioning has been offered as a strategy for drug development in oncology programs. This approach has special potential for childhood cancers and other rare or orphan diseases, where the expected return on new drug development has been a disincentive to pharmaceuticals.
# In this project we exploit the poly-pharmacology of drugs to discover new indications via phenotypic screening of a panel of 19 well-characterized cell lines derived from solid tumors seen in children and adolescents. The goal is to identify approved drugs with previously unrecognized anticancer properties that has the potential to reveal new mechanisms and biological processes involved in carcinogenesis or drug resistance. We employed a titration-based paradigm (quantitative high-throughput screening or qHTS), where all compounds were tested at multiple concentrations for their effect on cell viability. Concentration-response curves (CRCs) were derived directly from the primary screen, and both potency and efficacy values were used to identify compounds with robust bioactivity profiles. We screened the NIH Chemical Genomics Center (NCGC) Pharmaceutical Collection (NPC) and Mechanism Interrogation Plate (MIPE) small molecule collections of approved and investigational compounds against these cell lines; and measured metabolically active cells after 48 hours of compound treatment as a proxy for cell viability.
# Assay Submitter: Nathalia J. Martinez, National Center for Advancing Translational Sciences, National Institutes of Health, Rockville, MD, USA; email: natalia.martinez@nih.gov
# [1] Shen, M et al. Quantitative high-throughput phenotypic screening of pediatric cancer cell lines identifies multiple opportunities for drug repurposing. Oncotarget 2017 Dec 19;9(4):4758-4772. PMID 29435139.
# The cells were obtained from University of North Carolina (UNC), Pediatric Preclinical Testing Program (PPT), and Coriell Institute (CI).
# qHTS cell viability assay:
# Cells were assayed in growth media at a density of 500-1,000 cells/well. Five microliters of cells were dispensed into 1,536-well, white, solid-bottom, TC-treated plates (Greiner Bio One) using a multidrop dispenser and incubated at 37 degrees C, 5% CO2, under a humidified atmosphere for 5 hours. Twenty-three nanoliters of compounds and controls (neutral control DMSO or positive control bortezomib at final concentration of 2.3 µM) were subsequently transferred by Kalypsys pintool. For primary screens, the MIPE collection was tested at 11-point dilutions (final concentrations range from 0.78 nM to 46 µM) and the NPC collection at 8-point dilutions (final concentrations range from 0.59 nM to 46 µM). Compounds tested in follow-up screens were assayed at 11-point dilutions. Cells were incubated for 48 hours, followed by addition of 3 µL of CellTiter-Glo (Promega). After a 15 min incubation at room temperature, samples were analyzed for luminescence intensity using a ViewLux High-throughput CCD imager equipped with clear filters.
# % is scaled to controls: 0 for no effect and ±100 for the full control effect; potency is read from the fitted curve at half-maximal effect.
SMILES,"activity change, negative = cytotoxic",Potency
CN1C(=O)[C@@H](NC(=O)c2cc3ccccc3[nH]2)N=C(c2ccccc2)c2ccccc21,-15.5%,
CCOC(=O)c1ncn2c1CN(C)C(=O)c1c(I)cccc1-2,19%,
Cc1nc2ccccc2c(=O)n1-c1ccccc1Cl,6.04% [at 92.7 µM],
CCN(Cc1ccc(Cl)nc1)/C(=C/[N+](=O)[O-])NC,19%,
C[N+]1(C)[C@@H]2CC[C@H]1CC(OC(=O)C(CO)c1ccccc1)C2 (stereo not given in full),-10.3%,
CCN(CC)Cc1nccn1-c1ccc([N+](=O)[O-])cc1C(=O)c1ccccc1Cl,11.8%,
CC[C@]1(O)CC[C@H]2[C@@H]3CCC4=CCCC[C@@H]4[C@H]3CC[C@@]21C,5.81%,
CC1=C2[C@H]3OC(=O)[C@@H](C)[C@@H]3CC[C@@]2(C)C=CC1=O,-4.83%,
CN(C)C(=S)SSC(=S)N(C)C,,1680 nM (active)
c1cc2c(c(N3CCNCC3)c1)OCCO2,25.6%,
Cc1nnc2n1-c1sc(CCc3ccc(CC(C)C)cc3)cc1C(c1ccccc1Cl)=NC2C (stereo not given),9.16%,
C[C@H]1C(=O)O[C@@H]2CCN3CC=C(COC(=O)[C@](C)(O)[C@]1(C)O)[C@H]23,4.31%,
ClCCCN1CCN(c2cccc(Cl)c2)CC1,14.3%,
C[C@]12C=CC(=O)C=C1CC[C@@H]1[C@@H]2CC[C@@]2(C)[C@H]1CC[C@]2(C)O,0.224%,
Nc1ccccc1C(=O)OCC(O)CO (stereo not given),30%,
C[C@]12CC[C@H]3[C@@H](CCC4=CC(=O)CC[C@@]43C)[C@@H]1CC[C@@H]2C(=O)O,16%,
C[C@@H]1O[C@@H](O[C@@H]2C=C3CC[C@@H]4[C@H](CC[C@]5(C)[C@@H](c6ccc(=O)oc6)CC[C@]45O)[C@@]3(C)CC2)[C@H](O)[C@H](O)[C@H]1O,-25.5%,
CCCC(C)C1(CC)C(=O)N=C(S)NC1=O (stereo not given),21.1%,
COc1cc(CC#N)cc(OC)c1OC,24.8%,
CCCN(CCC)CCc1c[nH]c2ccccc12,-17.6% [at 92.7 µM],

SMILES,"activity change, negative = cytotoxic",Potency
C[C@]12CC[C@H]3[C@@H](CC=C4C[C@@H](O)CC[C@@]43C)[C@@H]1CC[C@@H]2O,21.2%,
NC(=O)CN1CCCC1=O,21.7%,
C[C@H]1CNCCc2ccc(Cl)cc21,21.3%,
CCC1(c2cccc(O)c2)CCCCN(C)C1 (stereo not given),-0.152%,
C=CCN1CC[C@]23CCCC[C@H]2[C@H]1Cc1ccc(O)cc13,9.45%,
ClC1=C(Cl)C2(Cl)C(CBr)CC1(Cl)C2(Cl)Cl (stereo not given),9.32%,
N#Cc1nn(-c2c(Cl)cc(C(F)(F)F)cc2Cl)c(N)c1S(=O)C(F)(F)F (stereo not given),2.19%,
O=C(CCl)c1ccc(Cl)cc1Cl,4.88%,
COc1cc(CC(C)N)cc2c1OCO2 (stereo not given),-5.25% [at 92.7 µM],
COc1cc(N)c(Cl)cc1C(=O)NC1CN2CCC1CC2 (stereo not given),15%,
NC1(c2ccccc2)CCCCC1,-3.74% [at 92.7 µM],
CCc1cc(OC)c(C[C@H](C)N)cc1OC,-24.5% [at 92.7 µM],
Cc1nnc2n1-c1sc(CCC(=O)N3CCOCC3)cc1C(c1ccccc1Cl)=NC2,6.79%,
CC(C)(O)C(Cl)(Cl)Cl,26.8%,
CC(Cc1ccc2c(c1)OCO2)NO (stereo not given),-1.09% [at 92.7 µM],
COc1cc(C[C@@H](C)N)c(OC)cc1Br,10.9% [at 92.7 µM],
C[C@]12CC[C@H](O)CC1=CC[C@@H]1[C@@H]2CC[C@]2(C)C(=O)CC[C@@H]12,18.5%,
CNC(=O)Oc1cccc2ccccc12,11.3%,
CCc1ccc(C2CCNCC2)cc1,13.5%,
CC[C@H]1C[C@@H]2C[C@H]3c4[nH]c5ccc(OC)cc5c4CCN(C2)[C@@H]13,2.81% [at 92.7 µM],

# Reference: PubChem BioAssay (NCATS)
